For assay [1], the target named is Alpha-galactosidase A (Homo sapiens) (UniProt P06280). The assay is described as follows: Counterscreen for Glucocerebrosidase Inhibitors: qHTS Assay for Human alpha-Galactosidase at pH 4.5 (AID 992). Further: 0% is about no effect. In a few lines:
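Fluorogenic 4-MU alpha-D-galactoside (80 uM) hydrolysis, 2 nM enzyme, pH 4.5 citrate buffer + 0.005% Tween-20; 20 min RT; NaOH/glycine pH 10 stop; Ex365/Em440. Compounds titrated 0.7 nM–77 uM; Hill-equation AC50.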

The target in assay [2] is alpha-glucosidase (Oryza sativa, rice) (UniProt Q653V4). The experiment in a line: Counterscreen for Glucocerebrosidase Inhibitors: qHTS Assay for Rice alpha-Glucosidase at pH 5.0 (AID 997).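 Further: 0% = full activity with enzyme and -100% = basal without enzyme.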 In a few lines: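 Endpoint fluorogenic assay at pH 5.0: compounds (0.7 nM to 77 uM) titrated against 4 nM rice enzyme and 400 uM 4-MU-alpha-glucoside for 20 min at room temperature; NaOH/glycine stop, read ex 365/em 440 nm, Hill-fitted AC50.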

The nature of assay [3]: Validation of Assay for Modulators of Lamin A Splicing (AID 1459; active means well fitted curve in the direction sought with a large enough effect in the signal ratio; the % refers to the signal ratio;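 further: cells exposed to compound for two days before reading; 0% is about no effect; ratio rise marks activators and ratio drop marks inhibitors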). In a few lines:
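Splicing correction read as GFP (500-530 nm) over DsRed2 (575-640 nm) object intensity after 48 h compound exposure of reporter HeLa S3 clones (600 cells/well, 2% FBS medium); ancitabine and cycloheximide titrations, 0.5% DMSO as vehicle.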

Assay [4] can be described thus: qHTS Assay for Lipid Storage Modulators (AID 1519; calls by dose curve; on activity change, negative = inhibition: on the % scale 0 is the no-effect control and ±100 the full control effect). The conditions noted are these: Drosophila S3 cells, BODIPY lipid droplet/cell ratio, laser cytometry, cells loaded with oleic acid. The procedure, abridged: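 Cells seeded at 5,000 per well were treated with compounds over a concentration series and loaded with oleic acid (400 uM, as added). Lipid droplet fluorescence (488 nm excitation, 500-530 nm channel) was read by laser-scanning cytometry and normalized to 20 uM Triacsin C.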

Assay [5] has as its target DNA repair nuclease/redox regulator APEX1 (Homo sapiens) (UniProt P27695). The experiment in a line: qHTS Validation Assay for Inhibitors of the Human Apurinic/apyrimidinic Endonuclease 1 (APE1) (AID 1705;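 further: TAMRA fluorescence gain over two minutes as APE1 cuts a quenched THF abasic duplex; on the % scale 0 is the no-effect control and ±100 the full control effect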). The procedure, abridged:
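Activity read as rising fluorescence (598 nm emission, 525 nm excitation) from incision of a TAMRA/BHQ-2 duplex carrying a THF abasic site (50 nM). Compound and enzyme sat 15 min at RT before substrate start; signal change between first and third 60-s reads.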

Assay [6] in a line: Counterscreen for APE1 Inhibitors: Fluorescent Dye Displacement Validation Assay (AID 1707).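 Further: plate controls were ThO with dsDNA and no compound for no effect and ThO without dsDNA for full effect.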 In a few lines:
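Endpoint fluorescence read at 480 nm excitation / 540 nm emission; DNA-binding compounds lower signal by displacing 250 nM Thiazole Orange from 50 nM dsDNA containing a tetrahydrofuran abasic site, Tris-HCl pH7.5 buffer with NaCl and MgCl2.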

The nature of assay [7]: qHTS for differential inhibitors of proliferation of Plasmodium falciparum line 7G8 (AID 1815).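 Further: parasite growth measured after three days of incubation.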 Further: potency means the concentration at half of the fitted maximal effect.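 On activity change, negative = inhibition: plate controls were vehicle wells for no effect and reference inhibitor wells for full effect.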
A short description of assay [8]: qHTS for differential inhibitors of proliferation of Plasmodium falciparum line GB4 (AID 1816).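 Further: parasite growth measured after 72 h incubation.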 Further: potency means the concentration at half of the fitted maximal effect.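 On activity change, negative = inhibition: 0% = vehicle DMSO and -100% = reference inhibitor.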 The conditions noted are these: Potency: Plasmodium falciparum GB4 proliferation inhibition.
The nature of assay [9]: qHTS for differential inhibitors of proliferation of Plasmodium falciparum line 3D7 (AID 1876). Further: potency means the concentration at half of the fitted maximal effect.
Assay [10] concerns the target Endonuclease 4 (Escherichia coli (strain K12)) (UniProt P0A6C1). The assay is described as follows: Counterscreen for APE1 Inhibitors: qHTS Validation Assay for Inhibitors of Endonuclease IV (AID 1708). Further: on the % scale 0 is the no-effect control and ±100 the full control effect. In a few lines: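 Incision of a double-stranded 50 nM TAMRA/BHQ-2 abasic substrate was followed kinetically (525/598 nm, reads every 60 s) after 15 min enzyme–compound preincubation with 2 nM EndoIV in pH 7.5 Tris buffer with MgCl2, DTT and Tween-20; concentration-response format.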

Setting [11] is: measured here: cell count channel max response.
Where [12] appears, read: measured here: lipid channel max response.

Where “and” joins values, the source holds several entries; their conditions need not be identical. Equal values may be shown once. Records with an inconclusive call do not appear. Calls of active or inactive are those of the source. Unless noted, the call rests on the fitted dose curve; in most records, active means well fitted curve in the direction sought with a large enough effect; inconclusive means small, poorly fitted or top-dose-only effect, or another doubt; inactive means no such curve, though single readings can be large; an effect the other way counts as inactive or inconclusive.

Experimental findings from PubChem BioAssay (NCATS) are described below.

Chain of Alpha-galactosidase A (Homo sapiens) (P06280 whole entry, looked up): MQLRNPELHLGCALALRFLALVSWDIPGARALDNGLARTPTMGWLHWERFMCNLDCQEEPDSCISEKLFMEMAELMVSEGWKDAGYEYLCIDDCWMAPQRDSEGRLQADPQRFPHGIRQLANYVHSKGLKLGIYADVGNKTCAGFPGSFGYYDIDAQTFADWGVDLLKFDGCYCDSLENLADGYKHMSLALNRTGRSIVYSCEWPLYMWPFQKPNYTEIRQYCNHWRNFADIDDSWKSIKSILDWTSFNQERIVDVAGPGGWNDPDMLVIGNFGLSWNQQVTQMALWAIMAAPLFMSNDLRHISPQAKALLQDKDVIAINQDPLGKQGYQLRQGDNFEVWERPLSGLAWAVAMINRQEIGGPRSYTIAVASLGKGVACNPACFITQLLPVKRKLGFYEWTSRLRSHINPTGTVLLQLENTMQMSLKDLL
Chain of DNA repair nuclease/redox regulator APEX1 (Homo sapiens) (P27695 whole entry, looked up): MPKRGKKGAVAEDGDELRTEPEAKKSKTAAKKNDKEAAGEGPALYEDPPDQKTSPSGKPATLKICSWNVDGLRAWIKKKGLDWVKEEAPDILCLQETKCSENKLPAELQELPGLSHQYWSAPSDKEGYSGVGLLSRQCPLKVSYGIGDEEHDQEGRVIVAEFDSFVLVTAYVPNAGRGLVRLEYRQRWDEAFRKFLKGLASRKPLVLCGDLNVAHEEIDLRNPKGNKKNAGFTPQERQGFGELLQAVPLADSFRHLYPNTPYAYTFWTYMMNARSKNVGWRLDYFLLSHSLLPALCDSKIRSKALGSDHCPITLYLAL

Turning to `COc1ccc(-c2ccc(N)[n+](CCCC(=O)O)n2)cc1`, the result in assay [1], in [2] and in [3] was inactive. Moreover, the activity change, negative = inhibition in assay [4] (at 25.7 µM (top of the series)) was -0.132% (inactive). In addition, the max response in assay [4] (setting [11]) was 3.21%; in assay [4] (setting [12]), 7.04%. Further, the Potency entry in assay [5], in [6], in assay [7], in assay [8] and in assay [9] was “inactive” throughout.
For `NC(N)=NC(N)=Nc1cccc(Cl)c1`, the compound was called inactive in [1], in assay [2] and in [3]. The activity change, negative = inhibition in assay [4] (at 57.5 µM (top of the series)) was 3.33% (inactive) and -0.622% (inactive). Besides, the max response in assay [4] (setting [11]) was 13.6% and -27.3%; in [4] (setting [12]) it was 18.7% and -27.9%. Moreover, the Potency entry in assay [5], in [6] and in assay [10] was “inactive” throughout. Also, in assay [9], the Potency is 11.2 µM (active).
As to `CCN(CC)CCCCCCCCOC(=O)c1cc(OC)c(OC)c(OC)c1`, the call in [1], in assay [2] and in [3] was inactive. Also, in assay [4] (at 57.5 µM (top of the series)), the activity change, negative = inhibition is 0.792% (inactive). Also, the values for the max response in assay [4] (setting [11]) and in assay [4] (setting [12]) were 8.64% and 11.3%, respectively. Besides, the Potency entry in [5], in assay [6] and in assay [10] was “inactive” in each case. In addition, the Potency in [7] was 7.08 µM (active); in [9], 5.62 µM (active).
For the compound `NC(Cc1cccc(-c2ccccc2CP(=O)(O)O)c1)C(=O)O` (configuration not stated), the result in assay [3] was inactive. The activity change, negative = inhibition in [4] (at 57.5 µM (top of the series)) was 1.29% (inactive). Further, the max response in [4] (setting [11]) was 44.3%; in assay [4] (setting [12]), 44.8%. Besides, the Potency entry in assay [5], in assay [6], in assay [7], in assay [8] and in assay [9] was “inactive” each time.
As for `CC(N)=O`, the call in assay [1], in [2] and in assay [3] was inactive. For the same compound, the activity change, negative = inhibition in assay [4] (at 57.5 µM (top of the series)) is -0.907% (inactive). In addition, the max response in assay [4] (setting [11]) is -17.4%; in [4] (setting [12]), -17.3%. Moreover, the Potency result in [5], in assay [6], in [7], in assay [8] and in assay [9] was “inactive” each time.
In the case of `CC(C)NCC(O)COc1ccc(CC(N)=O)cc1` (configuration not stated), the compound was classed as inactive in assay [3]. Further, in [4] (at 57.5 µM (top of the series)), the activity change, negative = inhibition is -4.52% (inactive). For the same compound, the max response in assay [4] (setting [11]) was -32.1%; in assay [4] (setting [12]), -32.6%. For the same compound, the Potency result in assay [5], in assay [6], in assay [7], in assay [8] and in assay [9] was “inactive” throughout.
Take `CCCC[C@@]1(C2CCCC2)Cc2cc(OCC(=O)O)c(Cl)c(Cl)c2C1=O`: the outcome in assay [3] was inactive. Moreover, the activity change, negative = inhibition in assay [4] (at 57.5 µM (top of the series)) was -1.19% (inactive). The figures for the max response in assay [4] (setting [11]) and in [4] (setting [12]) were -23.6% and -27%, respectively. For the same compound, the Potency result in assay [5] and in assay [6] was “inactive” each time. The Potency in assay [7] is 8.91 µM (active); in [8] it was 12.6 µM (active).
Take `O=C(O)/C(=C/c1c(C(=O)O)[nH]c2cc(Cl)cc(Cl)c12)c1ccccc1`: the call in [1], in [2] and in assay [3] was inactive. Besides, the activity change, negative = inhibition in assay [4] (at 57.5 µM (top of the series)) was 0.679% (inactive). The results for the max response in [4] (setting [11]) and in assay [4] (setting [12]) were -8.09% and -9.3%, respectively. Also, the Potency result in assay [5], in assay [6], in assay [10] and in assay [9] was “inactive” each time.
Regarding `CSC(N)=NCCC[C@H](N)C(=O)O`, in assay [3], the compound was called inactive. In addition, in assay [4] (at 57.5 µM (top of the series)), the activity change, negative = inhibition was -0.616% (inactive). The max response in assay [4] (setting [11]) came to 39.8%; in [4] (setting [12]), 26.3%. Further, the Potency result in assay [5], in [6], in [7], in assay [8] and in assay [9] was “inactive” throughout.
Turning to `CC[N+](CC)(CC)CC(=O)Nc1c(C)cccc1C`, the call in assay [1], in [2] and in [3] was inactive. The activity change, negative = inhibition in [4] (at 57.5 µM (top of the series)) is 4.67% (inactive). Further, the max response in assay [4] (setting [11]) is -3.7%; in assay [4] (setting [12]), 2.48%. Moreover, the Potency entry in assay [5], in assay [6], in assay [10], in assay [7], in assay [8] and in assay [9] was “inactive” in each case.
On to `N[C@H](C(=O)O)[C@H](O)C(=O)O`, for which the compound was called inactive in [1], in assay [2] and in [3]. Moreover, the activity change, negative = inhibition in [4] (at 57.5 µM (top of the series)) was 1.02% (inactive). Besides, the max response in assay [4] (setting [11]) was -11.9%; in assay [4] (setting [12]), -6.36%. The Potency result in assay [5], in assay [6], in assay [7], in assay [8] and in assay [9] was “inactive” in each case.
With `NCCC1CCCC(CCN)N1` (configuration not stated), the call in assay [3] was inactive. In [4] (at 57.5 µM (top of the series)), the activity change, negative = inhibition is -3.87% (inactive). Besides, the max response in [4] (setting [11]) is -16%; in assay [4] (setting [12]) it was -17.4%. Moreover, the Potency result in [5], in assay [6], in [7], in assay [8] and in assay [9] was “inactive” throughout.
Take `C=C(C)C1CC=C(C(=O)O)CC1` (configuration not stated): in assay [3], the outcome was inactive. In [4] (at 57.5 µM (top of the series)), the activity change, negative = inhibition was 0.974% (inactive) and 1.72% (inactive). The max response in [4] (setting [11]) was 16.2% and 48.1%; in [4] (setting [12]), 18.4% and 48.7%. The Potency result in [5], in assay [6], in [7], in assay [8] and in assay [9] was “inactive” throughout.
Regarding `Cc1nc(N=Nc2ccc(C(=O)O)cc2)c(COP(=O)(O)O)c(C=O)c1O`, the result in assay [1], in assay [2] and in assay [3] was inactive. For the same compound, the activity change, negative = inhibition in [4] (at 57.5 µM (top of the series)) was -0.137% (inactive). Moreover, the max response in assay [4] (setting [11]) is -21.8%; in assay [4] (setting [12]), -20.3%. Also, the Potency entry in [5], in [6], in assay [7], in [8] and in assay [9] was “inactive” throughout.
With `CC1CCN(CC[C@H]2CCCN2S(=O)(=O)c2cccc(O)c2)CC1`, the outcome in [3] was inactive. In addition, the activity change, negative = inhibition in assay [4] (at 57.5 µM (top of the series)) was 5.39% (inactive) and 1.08% (inactive). Further, the max response in assay [4] (setting [11]) was 7.6% and -15.4%; in assay [4] (setting [12]) it was 15.3% and -11.1%. The Potency entry in assay [5], in [6] and in assay [10] was “inactive” in each case. In addition, the Potency in [8] was 12.6 µM (active).
For `O=[N+]([O-])c1cccc2cn[nH]c12`, the call in assay [1], in assay [2] and in assay [3] was inactive. In addition, in assay [4] (at 57.5 µM (top of the series)), the activity change, negative = inhibition was 13.6% (inactive). For the same compound, the max response came to 18.6% in assay [4] (setting [11]) and 36.8% in assay [4] (setting [12]). For the same compound, the Potency entry in [5], in assay [6], in assay [7], in assay [8] and in assay [9] was “inactive” throughout.
In the case of `Nc1nc2[nH]c(=O)cnc2c(=O)[nH]1`, the call in assay [1], in assay [2] and in [3] was inactive. Further, in assay [4] (at 57.5 µM (top of the series)), the activity change, negative = inhibition was 0.27% (inactive). For the same compound, the max response in [4] (setting [11]) was found to be 60.5%; in assay [4] (setting [12]), 55.1%. The Potency entry in assay [5], in assay [6], in assay [10], in assay [7], in assay [8] and in [9] was “inactive” throughout.
As for `COc1ccccc1N1CCN(CCCNc2c(C)c(=O)n(C)c(=O)n2C)CC1`, the compound was classed as inactive in assay [1], in [2] and in assay [3]. The activity change, negative = inhibition in assay [4] (at 57.5 µM (top of the series)) was -0.317% (inactive). Moreover, the results for the max response in assay [4] (setting [11]) and in assay [4] (setting [12]) were 38.5% and 37.3%, respectively. Also, the Potency result in assay [5], in [6], in [10] and in [7] was “inactive” each time. In addition, the Potency in assay [9] is 8.91 µM (active).
